# Hits are enriched below; roughly 9.4% of the tested compounds scored in any of these assays.
# IMPase Li inh: cell-permeable IMPase inhibitors with lithium potentiation | CHO-M1 cells, IP1 TR-FRET (IP-One), carbachol + lithium | 210,000 compounds, 0.35% hits | Potency, µM (highest dose often 59.4 µM), for inactives: top-dose activity, negative = IMPase inhibition, actives largely listed as inhibitors;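 note: IP1 builds up when IMPase is blocked and the TR-FRET signal falls; potency is the fitted concentration of half-maximal effect; plate controls were basal vehicle for no effect and high inhibitor control for full effect; nearly all actives have a fitted effect of over 50% in size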
#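 Concentration–response in CHO-M1 cells, lithium-potentiated; 30 min at 37C. IP1 detected by competitive TR-FRET after 10 min lysis at RT. Hill-fitted AC50.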
# ALDH1A1 block: blocks purified human ALDH1A1 activity; P00352; Purified ALDH1A1, NADH fluorescence, propionaldehyde substrate; Potency, µM (titrated, usually from 75.3 µM), inactives show at the highest dose activity, negative = inhibition, most hits filed as inhibitors; 220,000 compounds, 7.3% hits; AID 1030; active = well fitted inhibition curve with a large enough effect, not every such curve was filed as active; inconclusive = small, poorly fitted or top-dose-only effect, or another doubt; inactive = no such curve, though single readings can be large or run the other way;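 note: potency is the fitted concentration of half-maximal effect; plate controls were no enzyme wells and a reference inhibitor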
# HttQ103 aggreg: reduces HttQ103-GFP aggregates in PC12 cells | PC12 HttQ103-GFP aggregates, Acumen cytometry, 40 h | Potency, µM (doses to about 46.1 µM), for inactives: top-dose activity change, negative = inhibition, most hits filed as inhibitors | 220,000 compounds, 1.1% hits | AID 1688; note: potency is the fitted concentration of half-maximal effect; % is set by controls: 0 for no effect and ±100 for the full control effect; nearly all actives have a fitted effect of over 60% in size
#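 Aggregate formation scored by laser-scanning cytometer (488 excitation, 500–530 emission) in lysed PC12 cells expressing Q103-GFP after 100 nM tebufenozide induction; library tested in dose series, with ATPLite reagent added in the multiplex.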
# HPGD block: HPGD (human) dehydrogenase inhibition; Potency, µM, without a hit: at the highest dose activity change, negative = inhibition, usual class: inhibitors; purified HPGD, NADH fluorescence kinetic, PGE2 substrate; P15428; 150,000 compounds, 4.3% hits; active = well fitted inhibition curve with a large enough effect, not every such curve was filed as active; inconclusive = small, poorly fitted or top-dose-only effect, or another doubt; inactive = no such curve, though single readings can be large or run the other way; note: potency is the fitted concentration of half-maximal effect; % is set by controls: 0 for no effect and ±100 for the full control effect
# Target sequence (P15428 whole entry, looked up): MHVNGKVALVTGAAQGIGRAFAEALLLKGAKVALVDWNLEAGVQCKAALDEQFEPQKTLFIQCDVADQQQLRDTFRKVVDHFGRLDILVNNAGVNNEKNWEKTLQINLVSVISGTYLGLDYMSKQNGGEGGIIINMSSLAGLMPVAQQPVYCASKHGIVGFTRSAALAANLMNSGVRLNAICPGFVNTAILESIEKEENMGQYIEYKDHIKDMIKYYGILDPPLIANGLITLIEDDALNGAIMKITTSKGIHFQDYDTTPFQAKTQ
#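 20 nM HPGD preincubated 15 min at room temperature with compound in 50 mM Tris-HCl pH 8, 0.01% Tween 20. Started with 1 mM NAD+ and 30 uM prostaglandin E2; NADH fluorescence (360/450 nm) read 5 times over 30-s intervals, last minus first.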
# IMPase cell inh: cell-permeable inhibitors of inositol monophosphatase (IMPase); CHO-M1 cells, IP1 accumulation, HTRF TR-FRET ratio; inhibition (IP1 accumulation), % at 46.1 µM; 120,000 tested, under 10 active; AID 901; active = well fitted curve in the direction sought with a large enough effect in the signal ratio, not every such curve was filed as active; inconclusive = small, poorly fitted or top-dose-only effect, or a change in a side signal; inactive = no such curve, though single readings can be large or run the other way; the % refers to the signal ratio;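 note: cells stimulated with carbachol in lithium chloride buffer; plate controls were DMSO basal wells for no effect and reference inhibitor wells for full effect; higher means more IMPase inhibition seen as more IP1 and lower FRET ratio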
# Target sequence (P97697 whole entry, looked up): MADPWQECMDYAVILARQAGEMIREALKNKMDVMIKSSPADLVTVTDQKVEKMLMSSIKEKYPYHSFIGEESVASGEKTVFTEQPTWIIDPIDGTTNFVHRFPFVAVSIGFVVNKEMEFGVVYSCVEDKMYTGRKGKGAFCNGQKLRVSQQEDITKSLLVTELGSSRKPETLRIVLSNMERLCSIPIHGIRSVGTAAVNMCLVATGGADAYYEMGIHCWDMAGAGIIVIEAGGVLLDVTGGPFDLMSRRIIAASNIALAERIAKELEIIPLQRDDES
#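 Measured: the HTRF emission ratio (665/620 nm) plus the 620 nm donor channel, each fitted to the Hill equation to give AC50. Cells were CHO-M1 given compounds up to 46 uM and a 30 min carbachol stimulation at 37C.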
# HTT ATP protect: cytoprotection in Huntington HTT-Q103 PC12 cell model. PC12 HTT-Q103 induced, cytoprotection, ATP luminescence, 40 h. Potency, µM (doses to about 56.4 µM), for the others: cytoprotection (ATP increase), hits mostly activators. 230,000 compounds, 0.14% hits. AID 1471; note: potency is the fitted concentration of half-maximal effect; % of control where 0% means no effect; nearly all actives have a fitted effect of over 45% in size
#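 ATP quantification (ATPlite) reports survival of PC12 cells in which tebufenozide, 100 nM final, switches on Htt exon 1 with 103 glutamines linked to GFP; compounds are titrated.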
# * hit, by the source's call; ? = inconclusive; . = no result shown; [ ] = remark or other dose. Unless noted, calls come from the whole dose curve; as a rule, active = well fitted curve in the direction sought with a large enough effect; inconclusive = small, poorly fitted or top-dose-only effect, or another doubt; inactive = no such curve, though single readings can be large; an effect the other way counts as inactive or inconclusive.
SMILES,IMPase Li inh,ALDH1A1 block,HttQ103 aggreg,HPGD block,IMPase cell inh,HTT ATP protect
Cc1ccc2nc(SCC(=O)N3c4ccccc4CC3C)c(C)cc2c1 (stereo not drawn),?,25µM*,?,-28%,?,-5%[10 µM]
c1cncc(-c2cc(-n3ccnc3)ncn2)c1,7%,-12%,.,.,.,10%
CSc1nc2ccc(NS(=O)(=O)c3cccc(Cl)c3Cl)cc2s1,12%,?,2%,16µM*,-1,-12%[10 µM]
COCCSc1nnc(NC(=O)Cc2cccs2)s1,11%,1%,4%,-21%,-5,13%[1.9 µM]
CCOC(=O)C1=C(C)NC(=S)N(C(C)=O)C1c1ccc(Cl)cc1 (stereo not drawn),0%,8.9µM*,-27%,-9%,.,-36%[10 µM]
Cc1c(C(=O)Oc2ccc(-c3cnc4ccccc4n3)cc2)cccc1[N+](=O)[O-],-25%[38.3 µM],?,.,-26%,6,?
CN(C)CCNC(=O)NC1CCCCC1,7%[38.3 µM],-10%,0%,-10%,8,3%
COc1cc(NC(=S)N2CCN(C(=O)c3ccco3)CC2)c(OC)cc1Cl,9%,25µM*,25%,32µM*,-13,2%[10 µM]
Cc1cccc(C(=O)NC(=S)Nc2ccc(S(=O)(=O)N(C)c3ccccc3)cc2)c1,23%[38.3 µM],20µM*,-12%,-14%,-1,11%
CC(=O)OC[C@@H]1O[C@@H](O/N=C2/C[C@@H](O)[C@@H](O)[C@@H]3[C@@H]4C(=O)N(Cc5ccccc5)C(=O)[C@H]4CC[C@@H]23)[C@H](OC(C)=O)[C@H](OC(C)=O)[C@@H]1OC(C)=O,.,1%[13.5 µM],.,.,.,-11%[10 µM]
Fc1ccc(Nc2nc3ccccc3c3nncn23)c(Cl)c1,.,.,.,.,3,.
O=C(O)c1ccc(N2CCCCS2(=O)=O)cc1,-1%,-14%,-19%[9.22 µM],.,.,-5%[10 µM]
O=C(Cc1cccs1)NC1CCCC1,0%,12%,11%[9.22 µM],.,.,16%[10 µM]
CC(=O)[C@H]1CC[C@@H]2[C@H]3CC=C4C[C@@H](O)CC[C@]4(C)[C@H]3CC[C@]12C,7%,-3%[20.9 µM],.,-3%,5[20.6 µM],8%[17.1 µM]
CC1CCc2c(sc(NC(=O)C3CCCO3)c2C#N)C1 (stereo not drawn),12%,?,3%,.,.,.
S=c1[nH]nc(-c2ccccc2)n1/N=C/C=C/c1ccco1,8%,?,16%,11µM*,16,15%[10 µM]
S=c1nc(-c2csc3c2CCCC3)[nH][nH]1,2%,11µM*,12%[9.22 µM],.,.,4%[10 µM]
CC(C)(C)c1ccc(S(=O)(=O)NCc2ccc(C(=O)N3CCCC3)cc2)cc1,14%[38.3 µM],4µM*,2%,?,-5,14%[10 µM]
CCN(CC)c1ccc(/C=C(/C#N)C(=O)NCc2ccccc2)o1,51%,2.8µM*,?,16µM*,.,11%[10 µM]
COCCOC(=O)c1c(NC(=O)CNc2ccc(C)c(F)c2)sc(C(N)=O)c1C,.,?,8%[9.22 µM],.,.,-2%[10 µM]
Cc1c(-c2ccccc2)oc2c(C(=O)N3CCN(c4ccc([N+](=O)[O-])cc4)CC3)cccc2c1=O,14%,3.5µM*,4µM*,-18%,7,-25%[10 µM]
Cc1ccc(S(=O)(=O)Nc2nc3c(s2)C(=O)CC(C)(C)C3)cc1,-16%,32µM*,5%[9.22 µM],.,.,-4%[10 µM]
CCC#CCOCC(=O)Nc1ccccc1,-4%,?,.,-12%,.,-52%
O=C(Nc1cccc(F)c1)N1CC2(CCN(C(=O)c3cccc(F)c3)CC2)C1,6%,-11%,.,-4%,.,-45%
O=C(O)COc1ccccc1/C=N/NC(=O)c1cccc(S(=O)(=O)N2CCOCC2)c1,4%,-14%,3%,.,.,-9%[10 µM]
SMILES,IMPase Li inh,ALDH1A1 block,HttQ103 aggreg,HPGD block,IMPase cell inh,HTT ATP protect
Cc1noc(C)c1C(=O)N1CCN(Cc2ccccc2)CC1,23%[38.3 µM],-2%,-7%,-6%,1,1%
Cc1cc(NC(=O)c2ccc([N+](=O)[O-])cc2Cl)ccc1NC(=O)c1ccco1,-4%,8%,-11%,-7%,.,3%[10 µM]
O=C1c2ccccc2NC(c2ccc(Cl)cc2Cl)N1O (stereo not drawn),3%[38.3 µM],2%,?,-12%,11,5%
COC(=O)CN(c1ccc(OCc2ccccc2)cc1)S(C)(=O)=O,4%,?,16%,.,.,-1%
CNc1ccc(Br)cc(C(=O)/C=C/c2ccc(OC)cc2OC)c1=O,6%,?,-26%,14µM*,.,.
CC(C)N(CC(=O)Nc1ccc(Cl)cc1C(F)(F)F)C(=O)CCl,5%,1.8µM*,14µM*,.,.,-7%
Cc1ccc(NC(=O)CSCC(N)=O)cc1C,3%[38.3 µM],4%,11%,-1%,-5,-25%[0.074 µM]
CC1(C)OC(c2ccccc2)=C/C(=C/C=N/NC(=O)c2ccncc2)O1,33%,?,4%[9.22 µM],.,.,-11%[10 µM]
CCC(=O)Nc1ccc(C(=O)c2ccccc2)cc1,1%[38.3 µM],?,0%[9.22 µM],14µM*,4,-18%
COc1ccc(-c2nn(CCC(=O)O)cc2CCC(=O)O)cc1,-14%[38.3 µM],-8%,0%,-17%,-7,3%
COc1ccc(-c2cc(C(F)(F)F)nc(SCCC(=O)Nc3cccc(O)c3)n2)cc1,.,.,.,.,-4,.
O=C(CSc1nnc(Cc2cccs2)n1C1CCCCC1)N1CCCc2ccccc21,39%[38.3 µM],3.5µM*,5%,-23%,-7,-12%
CCCNC(=O)c1c(NC(=O)c2ccccc2)sc2c1CCC(C(C)(C)C)C2 (stereo not drawn),.,.,.,.,0,.
CC(C)c1ccc(NC(=O)c2cn(C3CCCC3)c(=O)c3c2c2ccccc2n3C)cc1,.,.,.,.,4,.
O=C(COc1ccc(Br)cc1Br)NC(=S)N1CCCc2ccccc21,26%[38.3 µM],11µM*,?,-17%,1,4%
Oc1ccccc1C1Nc2cccc3cccc(c23)N1,11%[38.3 µM],24µM*,16%,?,4,-17%[10 µM]
COc1ccc(C)cc1-n1nnnc1SCC(=O)NNC(=O)c1ccc([N+](=O)[O-])cc1,5%,3.2µM*,5%[9.22 µM],-19%,-1,-11%[10 µM]
O=C(O)CC/C(=C\c1ccc(N2CCCC2)c([N+](=O)[O-])c1)c1nc2ccccc2s1,0%,1.3µM*,3%[9.22 µM],.,.,34%[10 µM]
O=c1cc(-c2ccccc2)oc2cc(O)cc(O)c12,23%,8.9µM*,.,-22%,0,29%[1.9 µM]
O=C1CC(c2ccco2)Cc2nc(Nc3ccc(F)cc3)ncc21 (stereo not drawn),34%[38.3 µM],10µM*,?,-18%,-5,-33%
COc1ccc(-n2nc3ccc(NC(=O)c4cc5ccccc5o4)cc3n2)cc1Cl,.,.,.,.,4,.
COc1cccc(C(=O)NCCC2=CCCCC2)c1,31%[38.3 µM],?,-11%,14µM*,3,-23%
O=C(NCC1CCN(S(=O)(=O)c2ccccc2)CC1)Nc1ccccc1,.,28µM*,-6%[9.22 µM],.,.,-16%[10 µM]
c1ccc(-n2c(SCC3CCCCO3)nnc2-c2cccs2)cc1 (stereo not drawn),.,3%,3%,.,-3,-1%

# From PubChem
